Screening results deposited in PubChem BioAssay by The Scripps Research Institute Molecular Screening Center.
A selection: hits, their analogues and other compounds. The true share with any hit is near 1.1%.
MsrA act = activators of bovine methionine sulfoxide reductase A. purified bovine MsrA, absorbance read-out. activation, % at 10.6 µM. 360,000 tested, 0.3% active. AID 602163; in the data active means activation above about 7.5%;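 further: 0% = vehicle and 100% = reference activator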
PKA-R1A activ = activates the PKA-R1A holoenzyme complex; P00514+P68181; PKA-R1A dissociation, Cy5-IP20 fluorescence polarization; scaled: DMSO 0%, 113 µM cGMP 100%; activation, % at 11.4 µM; 340,000 tested, 0.083% active;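 active means percent activation above the mean of all tested compounds plus 3 SD, cut at about 19% in these data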;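 further: higher means more PKAc released from R1A so a rise in polarization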
MsrA inhibitor = inhibits bovine methionine sulfoxide reductase A; purified bovine MsrA, absorbance read-out; inhibition, % at 15.5 µM; 360,000 tested, 0.75% active; AID 651718;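 further: 0% = vehicle wells with enzyme and 100% = reference inhibitor wells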
PKA-R2B act = activators of human PKA-R2B complex; PKA-R2B holoenzyme dissociation, Cy5-IP20 fluorescence polarization; R2B truncated from residue 108, S112A mutant; 0% DMSO only, 100% 113 µM cGMP; activation, % at 11.4 µM; AID 504700; P22694+P31323; 340,000 tested, 0.079% active;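 active means activation above a cutoff set at the mean over all compounds plus 3 SD, cut at about 18% in these data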;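 further: higher means more holoenzyme dissociation and a rise in polarization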
Target sequence (P31323 whole entry, looked up, other chains not shown, the tested form may be a part): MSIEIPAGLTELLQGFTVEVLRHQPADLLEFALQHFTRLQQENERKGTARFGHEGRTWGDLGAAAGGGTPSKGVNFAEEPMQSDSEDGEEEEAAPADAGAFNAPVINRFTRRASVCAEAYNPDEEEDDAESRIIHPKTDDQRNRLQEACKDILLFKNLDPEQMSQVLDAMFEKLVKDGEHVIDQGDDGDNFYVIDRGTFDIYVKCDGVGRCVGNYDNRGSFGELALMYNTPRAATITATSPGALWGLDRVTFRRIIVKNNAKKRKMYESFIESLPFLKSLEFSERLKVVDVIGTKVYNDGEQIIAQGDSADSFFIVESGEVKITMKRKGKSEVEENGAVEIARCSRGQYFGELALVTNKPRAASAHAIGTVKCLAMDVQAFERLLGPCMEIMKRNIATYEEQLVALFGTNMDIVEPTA
MsrA inh confirm = bovine MsrA inhibition, confirmed. AID 651822. purified bovine MsrA, absorbance read-out. 2,300 tested, 41% active. inhibition, % at 15.5 µM. shares compounds with MsrA inhibitor;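 further: coupled to thioredoxin reductase with NADPH and selenocystamine and DMSO as substrate; 0% = vehicle only and 100% = full effect of reference inhibitor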
* hit, by the source's call; / = not tested or not shown. Unless noted, no stated cut-off is given here; in the data, active means inhibition above about 4.5%; inactive means the rest.

SMILES	MsrA act	PKA-R1A activ	MsrA inhibitor	PKA-R2B act	MsrA inh confirm
Cc1ccc(-c2c(C)cc3oc(=O)cc(-c4ccccc4)c3c2C)cc1	-2	-2	0	4	/
C[C@@H]1ON(C)[C@H]2C[C@H]3c4cc(N5CCCCC5)ccc4CCN3C[C@@H]12	/	/	-1	/	/
O=C(c1ccccc1)N(CCO)Cc1cc2cc3c(cc2[nH]c1=O)OCCO3	-4	7	1	-6	/
O=c1cc(-c2ccc(O)cc2)oc2ccc(O)cc12	-2	5	5.5*	-11	2
O=C1C(C=NCCCn2ccnc2)=C(O)c2ccccc21	-9	-8	4.7*	8	2
CCc1ccc[n+](-c2[nH]c(=O)sc2/C=N/NC([S-])=Nc2ccccc2)c1	-5	-1	6.5*	5	1
COc1ccc(C(=O)N2CCN(c3cnn(-c4ccccc4)c(=O)c3Cl)CC2)cc1	-5	-14	4.7*	-7	1
CCCCCCC12C(=Cc3cc4c(cc31)OCCO4)c1cc(OC)c(OC)cc1C(CC(=O)O)N2C(=O)OC (stereo unspecified)	/	/	2	/	/
O=C(Nc1nc2c(F)cc(F)cc2s1)C1CC(=O)N(Cc2ccco2)C1 (stereo unspecified)	-3	7	1	0	/
C=CCn1c(SCC(=O)Nc2sccc2C(N)=O)nc2ccc(Cl)cc2c1=O	0	4	0	-3	/
c1ccc(-n2nnnc2-n2cnc3ccccc32)cc1	-1	-6	9.9*	-7	4.7*
O=C1C(=O)N(CCCn2ccnc2)C(c2ccc(Cl)cc2)/C1=C(\O)c1ccc2c(c1)OCCO2 (stereo unspecified)	-5	-4	9.1*	5	1
COCC(C)NC(C(=O)Nc1cccc(C(C)=O)c1)c1ccccc1 (stereo unspecified)	-5	-2	-1	-2	/
Cc1cc(/C=C(\C#N)C(=O)O)c(C)n1-c1ccc(Br)cc1	-6	-10	7.4*	-3	4.8*
CC(C)C1=CC2C3C(C(C(C)C)=CC(=O)[C@@]3(C)O)C1C(=O)C2(C)O (stereo partly specified)	/	/	0	/	/
Cn1cnnc1SC/C(O)=C(\C#N)c1nc2ccccc2[nH]1	-8	1	4.8*	-12	2
COc1ccc(/C=N/N=C2/NC(=O)CC(C(=O)O)S2)cc1 (stereo unspecified)	-7	-5	5.0*	4	4
COc1ccc(OC)c(CNS(=O)(=O)c2ccccc2Br)c1	/	/	0	/	/
Cc1oc(S(=O)(=O)N2CCCCC2)cc1NC(=O)Nc1ccc(F)cc1	-2	-3	1	-2	/
COc1ccccc1/C=C/C=N/NC(=O)c1ccncc1	-8	-9	9.0*	-16	5.0*
C[C@H](O)[C@@H]1CN2CCc3c([nH]c4ccccc34)[C@@H]2C[C@@H]1N(C)CC1CCCCC1	/	/	-1	/	/
Cc1ccccc1N1CCN(S(=O)(=O)CC23CCC(CC2=O)C3(C)C)CC1 (stereo unspecified)	1	-1	-1	-3	/
O=C(NN=Cc1ccc2c(c1)OCO2)c1ccccc1	-10	-9	4	2	/
Cc1cc(=O)n(-c2ccccc2Cl)[nH]1	-9	-10	0	-6	/
COC(=O)[C@H](Cc1ccccc1)NC(=O)[C@H]1O[C@@H](n2cnc3c(=O)[nH]c(N)nc32)[C@H](O)[C@@H]1O	/	/	2	/	/
SMILES	MsrA act	PKA-R1A activ	MsrA inhibitor	PKA-R2B act	MsrA inh confirm
CN(C)C=NC(=O)/C(C#N)=C1\CCc2ccccc2N1	-15	-8	6.3*	-15	3
O=S1(=O)c2ccc(Br)cc2OC2CCCC[C@@H]2N1Cc1ccccc1 (stereo partly specified)	/	/	0	/	/
CCOC(=O)C1CCN(C2=NC(=O)/C(=C/c3ccc(OC)c(OC)c3)S2)CC1	-9	1	3	-2	/
CCc1cc2c(nc1CC)CCCN2S(=O)(=O)c1c(C)noc1C	/	/	1	/	/
COc1ccc(-c2csc(C)n2)cc1Br	-4	0	7.9*	0	5.2*
COc1ccc(OC)c(/C(C)=N/Nc2ccc(C(=O)O)cc2)c1	-6	-4	3	-1	/
O=C(NCCN1C(=O)S/C(=C\c2ccccc2F)C1=O)C1=COCCO1	-5	-3	4.8*	-4	2
CC1(C)OC(C)(C)C(=N/O)/C1=N\N	/	/	1	/	/
Cc1c(OCC(N)=O)ccc2c(-c3ccccc3)cc(=O)oc12	1	-1	31*	12	40*
O=S1(=O)N=C(N(CCO)/N=C/C=C/c2ccccc2)c2ccccc21	-8	-10	8.3*	4	5.7*
COc1ccc(CCNC(=O)C2CCN(S(=O)(=O)c3ccc(-n4cnnn4)cc3)CC2)cc1OC	-2	-7	56*	6	-1
CC(C)(C)S(=O)(=O)/C(C#N)=N/Nc1ccc(C#N)cc1	-4	-10	4	2	/
Cc1noc(C)c1S(=O)(=O)N(C)C[C@@H]1OCc2cn(nn2)CCCC(=O)N([C@H](C)CO)C[C@H]1C	/	/	1	/	/
COc1ccc(/C=C2\SC(=O)N(CC(=O)NN3CCN(C)CC3)C2=O)cc1OC	-4	-3	4.9*	-1	3
C[C@H](c1ccccc1)N1C[C@@H](COCc2ccccc2)Oc2cccc(Oc3ccc(C(C)(C)C)cc3)c2S1(=O)=O	/	/	0	/	/
COc1cc(/C=N/NC(=O)CSc2n[nH]c(=O)[nH]c2=O)cc(OC)c1O	-3	-5	4.8*	-6	2
O=C(NN=Cc1ccc(F)cc1)C1CC1	-2	14	0	0	/
O=C(Nc1cccnc1)c1ccc(CSc2ccc(Cl)cc2)o1	/	/	-1	/	/
CN(C)/C=C/c1oc2ccc(O)cc2c1[N+](=O)[O-]	-5	-16	5.5*	-1	4
CN1OC[C@@H]2CN(C(=O)C3CCCCC3)[C@H](c3ccc(N4CCCCC4)cc3)C[C@@H]21	/	/	0	/	/
CCOCCn1c(=NC(=O)CSCC(=O)Nc2cc(C)on2)sc2cc(OC)ccc21	-3	-4	6.3*	-3	2
CCOC(=O)c1sc(N)c(C(N)=O)c1C	-4	/	4.9*	/	0
COc1ccccc1NC(=O)CSc1nc2ccccc2nc1N1CC(C)OC(C)C1 (stereo unspecified)	0	2	1	4	/
COc1ccc(S(=O)(=O)N2CCCc3nc(-c4ccc(Br)cc4)ccc32)cc1	/	/	1	/	/
O=C(O)c1cc(-c2ccccc2)nc2nc(N3CCCCC3)sc12	/	/	5.8*	/	2
O=C(Nc1ccc2[nH]c(=S)sc2c1)c1ccccc1	0	-13	5.1*	6	2
COc1ccc(/C=N/N=C2\SC(CC(=O)O)C(=O)N2c2ccccc2)c(OC)c1 (stereo unspecified)	-6	1	4.7*	-1	6.1*
